Source: PubChem (National Center for Advancing Translational Sciences (NCATS))
RORg inh = qHTS for inhibitors of ROR gamma transcriptional activity. Drosophila S2 Gal4-RORgamma UAS-luciferase reporter, 20 h. Potency, µM (series often up to 53.6 µM), usual class: inhibitors. 5.4% of 310,000 active. AID 2551, 2010; note: nearly all actives have a fitted effect of over 60% in size
Target sequence (P51450 whole entry, looked up, the tested form may be a part): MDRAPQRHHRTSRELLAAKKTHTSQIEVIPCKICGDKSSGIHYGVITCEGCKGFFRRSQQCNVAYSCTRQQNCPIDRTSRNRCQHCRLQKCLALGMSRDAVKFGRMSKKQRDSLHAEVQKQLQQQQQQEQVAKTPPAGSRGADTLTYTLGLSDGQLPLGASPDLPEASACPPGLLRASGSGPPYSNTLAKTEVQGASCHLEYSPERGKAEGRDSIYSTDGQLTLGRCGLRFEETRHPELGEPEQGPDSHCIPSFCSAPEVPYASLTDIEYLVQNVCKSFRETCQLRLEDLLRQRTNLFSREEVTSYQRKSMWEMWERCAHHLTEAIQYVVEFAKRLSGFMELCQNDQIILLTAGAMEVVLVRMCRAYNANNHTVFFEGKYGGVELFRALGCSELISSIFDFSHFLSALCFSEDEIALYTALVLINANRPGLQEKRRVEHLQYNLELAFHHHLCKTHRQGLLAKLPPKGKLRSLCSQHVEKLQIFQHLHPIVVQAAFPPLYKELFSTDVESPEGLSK
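Using a luciferase readout, inhibitors were identified by reduced reporter activity in Drosophila cells coexpressing a copper-inducible Gal4–ROR gamma fusion and UAS-driven Photinus luciferase, incubated 20 hr after 700 uM copper sulfate.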
ATXN2 expr inh = Primary qHTS for Inhibitors of ATXN expression | HEK-293 ATXN2-luciferase reporter, luminescence, 24 h | Potency, µM (doses to about 57 µM), usual class: inhibitors | 0.72% of 360,000 active; note: nearly all actives have a fitted effect of over 55% in size
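ATXN2-luciferase reporter cells (luciferase flanked by upstream and downstream ATXN2 gene portions) were treated 24 h at 37 °C with compounds at up to 57 uM. SteadyGlo luminescence gave expression; GF-AFC fluorescence gave viability.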
S2 tox = Viability Counterscreen for Primary qHTS for Inhibitors of ATXN expression. S2 cells (HEK-293 line with an ATXN2-luciferase reporter) viability, CellTiter-Fluor protease fluorescence, 24 h. Potency, µM (doses to about 56.7 µM), hits mostly cytotoxic. 0.49% of 400,000 active. AID 651635, 2014; note: nearly all actives have a fitted effect of over 40% in size
HepG2 tox = qHTS for Inhibitors of TGF-b: Cytotox Counterscreen | HepG2 CAGA-GFP viability, ATP luminescence, 18 h | Potency, µM (titrated, usually from 46.1 µM), usual class: cytotoxic | 0.76% of 410,000 active | AID 588856, 2011
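HepG2 CAGA-GFP cells (1000/well, DMEM with 1% FBS) received compound, then TGF-beta at 500 pg/mL final, and were incubated 18 hours at 37 degrees C. Viability was read by CellTiter-Glo luminescence. Media-only wells were set as complete cell-killing and DMSO as no toxicity.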
TGFb SMAD3 inh = qHTS for Inhibitors of TGF-b; HepG2 CAGA-GFP TGF-b/SMAD3 reporter, GFP fluorescence, 18 h; TGF-beta stimulated, 500 pg/mL final; Potency, µM (doses to about 46.1 µM), usual class: inhibitors; 1.2% of 410,000 active; note: nearly all actives have a fitted effect of over 65% in size
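Cell-based qHTS in HEPG2 carrying a CAGA-GFP Smad reporter; compounds added before 500 pg/mL final TGF-beta, 18 h incubation at 37 degrees C, GFP fluorescence quantified per cell by imaging cytometry.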
VP16 counter = VP16 counterscreen qHTS for inhibitors of ROR gamma transcriptional activity. AID 2546, 2010. Potency, µM (top dose mostly 53.6 µM), actives largely listed as inhibitors. 3.5% of 310,000 active. Drosophila S2 Gal4-VP16 UAS-luciferase, luminescence, 20 h;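 note: Gal4-VP16 expression switched on by copper sulfate through the metallothionein promoter; nearly all actives have a fitted effect of over 50% in size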
Numbers stand for hits; - = inactive; ? = inconclusive; . = no result given; [ ] = dose if it differs, or a comment. Sampled rows, rich in hits. Any-hit rate of the full collection: about 6.3%. Calls come from the whole dose curve; as a rule, active = well fitted curve in the direction sought with a large enough effect; inconclusive = small, poorly fitted or top-dose-only effect, or another doubt; inactive = no such curve, though single readings can be large; an effect the other way counts as inactive or inconclusive.

SMILES	RORg inh	ATXN2 expr inh	S2 tox	HepG2 tox	TGFb SMAD3 inh	VP16 counter
CC(C)NC(=O)Cn1nc(N2CCN(c3ccccc3)CC2)ccc1=O	.	-	-	-	-	.
CCCCCCOC(=O)C(C#N)c1nc2ccccc2nc1N1CCN(CC)CC1 (stereo not drawn)	10µM	-	?	-	-	?
CC(=O)c1ccc(OCc2ccc(Oc3c(Cl)cccc3[N+](=O)[O-])cc2)cc1	?	-	-	-	?	20µM
CCC(c1nnc(SCC(=O)Nc2ccc(C(N)=O)cc2)n1Cc1ccccc1)N(C)C (stereo not drawn)	-	-	?	-	-	-
CC(C)C(NS(C)(=O)=O)c1nnc2n1CCN(Cc1cccc3ncccc13)CC2 (stereo not drawn)	.	.	-	.	.	.
CC1=CC(C)(C)NC(=S)N1C(C)c1ccccc1 (stereo not drawn)	2.2µM	-	-	-	?	4µM
COc1ccc(/C=N/NC(=O)COc2cccc3ccccc23)c(C(=O)O)c1OC	-	-	-	-	-	?
CC(O)CNCc1ccc(-c2ccccc2)cc1 (stereo not drawn)	-	-	-	-	-	-
Cc1cc(C)c(C)c(Cn2c(CO)nc3ccccc32)c1C	2µM	-	-	-	?	?
Cc1cccc(NNC(=S)Nc2c(C)cccc2C)c1	3.98µM	-	-	-	?	3.16µM
CS(=O)(=O)Nc1cc2occ(NC=O)c(=O)c2cc1Oc1ccccc1	.	.	-	.	.	.
CN1/C(=C\C(=S)NC(=O)c2ccc([N+](=O)[O-])cc2)C(C)(C)c2ccccc21	3.5µM	-	-	-	-	4µM
c1ccc(CCc2nnc3n2CCN(Cc2ccc4ccccc4n2)CC3)cc1	.	.	-	.	.	.
COc1cccc(-c2cc(NC=O)c3ncc(-c4ccc(C(C)=O)cc4)n3c2)c1	.	?	-	-	17.8µM	.
CSc1nc2sc3c(c2c(=O)n1-c1ccc(C)cc1)CCCC3	.	.	.	-	-	.
COc1ccc(NC(=O)CSc2nc(-c3cccs3)cc(C(F)(F)F)n2)c(OC)c1	.	-	?	-	-	.
O=C(NCCNC(=O)c1ccco1)c1ccco1	15.8µM	-	-	-	-	-
Cc1ccc(C=Nc2ccccc2C(N)=O)o1	?	-	-	-	-	20µM
C[C@H]1C[C@@H]2[C@H]([C@@H](O)C[C@@]3(C)[C@H]2CC[C@]3(O)C(=O)COC(=O)CCC(=O)O)[C@@]2(C)C=CC(=O)C=C12	.	.	-	.	.	.
CCN(CC(=O)Nc1c(F)cccc1F)C(=O)CSCc1ccc(C)cc1	.	.	?	-	-	.
Cc1cc(C)c(C#N)c(SCc2nnc(-c3ccccc3)o2)n1	?	?	-	-	-	?
COc1ccc(CCNC(=O)C(=O)Nc2ccc(C)c(C)c2)cc1	.	-	-	-	-	.
COc1ccc(CN2CCCC(n3cc(C(=O)N4CCCCC4)nn3)C2)c(OC)c1 (stereo not drawn)	.	.	-	.	.	.
O=S(=O)(c1ccc(Cl)cc1)c1nc(-c2cccc(Br)c2)oc1NCc1ccccc1	.	-	-	-	-	.
CCCC(=O)NC(=S)Nc1cccc2c(O)cccc12	12.6µM	-	-	-	-	?
SMILES	RORg inh	ATXN2 expr inh	S2 tox	HepG2 tox	TGFb SMAD3 inh	VP16 counter
O=C(Nc1ccc(-c2nc3ccccc3o2)c(O)c1)c1cc(-n2cnnc2)ccc1Cl	8.9µM	-	-	18µM	-	?
C(=N\NC1=Nc2cccc3cccc1c23)/c1ccccc1	2.24µM	-	-	-	-	?
Cc1ccc2c(c1)c(N1CCCC1=O)c(C(=O)Nc1ccc(F)cc1F)n2C	.	-	-	-	-	.
Cc1ccc(/C=N/NC(=O)c2cccc(S(=O)(=O)Nc3ccccc3Cl)c2)o1	13µM	-	?	-	-	?
O=c1c2sc3ccccc3c2n(Cc2ccc(F)cc2)c(=O)n1Cc1ccccc1	.	-	-	-	-	.
CCc1ccc(NC(=O)CC2C(=O)N(c3cccc(C)c3)C(=O)N2Cc2cccs2)cc1 (stereo not drawn)	.	.	.	-	?	.
CN(Cc1ccco1)c1nc(-c2ccccc2C(F)(F)F)nc2ccccc12	-	.	.	.	.	-
CCOc1ccccc1C(=O)NCC(=O)NCCSc1ccc(Br)cc1	.	?	?	-	-	.
O=C(Cc1ccc(OCCCCc2ccccc2)cc1)NO	.	.	.	-	-	.
CCCCc1ccc(-c2nn[nH]n2)nc1	.	.	-	-	-	.
Nc1cc(Cl)cc2c1-c1ccc(Cl)cc1C2	.	-	-	-	-	.
COc1ccc(-c2nc(NC3=NCCCCC3)sc2C)cc1	10µM	-	-	-	-	-
O=C(Nc1ccc(C(F)(F)F)cc1)C1CCCN(S(=O)(=O)c2cccc3cccnc23)C1 (stereo not drawn)	.	-	-	-	11.2µM	.
Cc1ccc(C)c(NC(=O)c2cc(S(=O)(=O)N3CCCc4ccccc43)ccc2F)c1	.	.	.	-	-	.
Cc1cc(NC(=O)c2ccccc2)sc1C	-	-	-	8.9µM	-	?
CC(Sc1nnc(-c2ccc(Cl)cc2Cl)n1Cc1ccccc1)C(=O)Nc1nccs1 (stereo not drawn)	11µM	-	-	-	?	-
Cc1c(NC(=S)NC(=O)C(C)(C)C)cccc1[N+](=O)[O-]	14µM	-	-	-	-	20µM
Cc1nn2c(=O)cc(CSc3nc4ccccc4[nH]3)nc2s1	4µM	-	-	-	-	-
CCCN(CCC)S(=O)(=O)c1ccc(C(=O)O)cc1	-	-	-	-	-	-
CNc1cc(OC)c(C(=O)N[C@@H]2CCN(Cc3ccccc3)[C@H]2C)cc1Cl	-	.	.	.	.	-
Cc1ccc2c(c1)c(=O)c1ccccc1n2CCCC(=O)Nc1ccc(C)c(C)c1	.	?	-	-	?	.
O=[N+]([O-])c1ccc2oc(/C=C/c3ccc(O)cc3)nc2c1	.	.	?	-	-	.
CCOC(=S)SCc1cn2ccc(C)cc2n1	14µM	-	?	-	?	?
Cc1ccc(F)cc1NC(=O)CCc1c(C)nn(-c2ccc(N3CCCC3)nn2)c1C	.	.	.	-	-	.
CCC(C)(C)C1CCC(=NNc2nc3ccccc3[nH]2)CC1 (stereo not drawn)	11µM	-	-	-	-	?
O=C(NC(NC(=S)Nc1cccc(Cl)c1)C(Cl)(Cl)Cl)OCc1ccccc1 (stereo not drawn)	?	?	?	11µM	6.3µM	?
CCCC(=O)NC(=S)Nc1cccc(Cl)c1N1CCCC1	1.3µM	?	?	-	?	7.1µM
Cc1ccsc1/C=N/n1c(C2CCCCC2)n[nH]c1=S	2.5µM	-	-	-	-	3.2µM
